# Laboratory results reported in PMC7862700, “An all-to-all approach to the identification of sequence-specific readers for epigenetic DNA modifications on cytosine”.
# Assays:
# Experiment in all cases: DAPPL (digital affinity profiling via proximity ligation, sequencing); 10 mM Tris-HCl pH 7.5, 50 mM NaCl, 1 mM DTT, 4% glycerol, room temperature, 30 min; GST-TFs on glutathione beads, 16-mer random dsDNA library, 0.1% formaldehyde crosslink after washing; high values mean tight binding
# Details in all cases: protein: recombinant; tags: N-terminal GST; dsDNA, one strand shown
# ELK1 = target: T1, ELK1 (Homo sapiens, UniProt P19419 1-428)
# T1 sequence: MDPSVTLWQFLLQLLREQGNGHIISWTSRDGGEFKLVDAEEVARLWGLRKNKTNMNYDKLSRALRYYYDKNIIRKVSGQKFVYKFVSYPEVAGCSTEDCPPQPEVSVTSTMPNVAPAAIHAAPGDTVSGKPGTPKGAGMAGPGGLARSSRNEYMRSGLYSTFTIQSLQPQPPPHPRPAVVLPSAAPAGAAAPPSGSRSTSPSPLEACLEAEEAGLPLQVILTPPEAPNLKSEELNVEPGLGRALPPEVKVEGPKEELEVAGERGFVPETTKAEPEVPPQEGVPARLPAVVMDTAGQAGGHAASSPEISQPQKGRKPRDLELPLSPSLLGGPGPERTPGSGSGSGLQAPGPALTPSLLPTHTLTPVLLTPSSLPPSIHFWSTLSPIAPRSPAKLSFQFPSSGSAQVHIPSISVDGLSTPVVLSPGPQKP
# Outline: (§1)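 Yeast served to express human transcription factors as GST fusions, which were then captured on glutathione beads and labelled with DNA barcodes. Pooled with a tag-only sample, they were incubated with 200 nmole of a 16-mer random double-stranded DNA library for 30 min at room temperature in Tris/NaCl/DTT/glycerol buffer, washed, crosslinked with 0.1% formaldehyde, ligated by proximity, amplified by PCR and sequenced. Dividing each hexamer's read frequency for a factor by its frequency for the tag-only sample gives the binding signal.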
# ELF1 = ELF1 (Homo sapiens, UniProt P32519 1-619)
# Outline: as §1
# EHF = target: T2, EHF (Homo sapiens, UniProt Q9NZC4 1-300)
# T2 sequence: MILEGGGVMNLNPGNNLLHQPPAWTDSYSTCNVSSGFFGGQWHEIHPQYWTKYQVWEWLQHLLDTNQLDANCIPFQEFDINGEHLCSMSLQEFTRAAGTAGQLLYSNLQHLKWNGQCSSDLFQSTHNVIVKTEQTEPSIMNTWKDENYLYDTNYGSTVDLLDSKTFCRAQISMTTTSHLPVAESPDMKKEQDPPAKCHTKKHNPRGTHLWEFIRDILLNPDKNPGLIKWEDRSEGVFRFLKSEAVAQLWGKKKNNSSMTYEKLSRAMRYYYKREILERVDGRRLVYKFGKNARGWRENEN
# Outline: as §1
# SPIB = SPIB (Homo sapiens, UniProt Q01892 1-262)
# Outline: as §1
# ELK3 = target: T3, ELK3 (Homo sapiens, UniProt P41970 1-407)
# T3 sequence: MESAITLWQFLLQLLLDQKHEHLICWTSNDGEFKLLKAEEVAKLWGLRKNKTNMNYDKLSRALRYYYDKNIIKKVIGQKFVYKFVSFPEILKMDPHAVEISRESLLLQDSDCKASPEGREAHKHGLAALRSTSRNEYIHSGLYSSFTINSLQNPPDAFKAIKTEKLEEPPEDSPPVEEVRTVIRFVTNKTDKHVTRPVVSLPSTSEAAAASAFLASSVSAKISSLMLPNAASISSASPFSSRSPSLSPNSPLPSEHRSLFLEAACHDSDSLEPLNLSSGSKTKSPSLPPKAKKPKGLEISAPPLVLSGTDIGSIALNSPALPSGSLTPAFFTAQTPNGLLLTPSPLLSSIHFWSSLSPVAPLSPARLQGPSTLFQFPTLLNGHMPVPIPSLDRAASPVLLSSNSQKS
# Outline: as §1
# FEV = target: T4, FEV (Homo sapiens, UniProt Q99581 1-238)
# T4 sequence: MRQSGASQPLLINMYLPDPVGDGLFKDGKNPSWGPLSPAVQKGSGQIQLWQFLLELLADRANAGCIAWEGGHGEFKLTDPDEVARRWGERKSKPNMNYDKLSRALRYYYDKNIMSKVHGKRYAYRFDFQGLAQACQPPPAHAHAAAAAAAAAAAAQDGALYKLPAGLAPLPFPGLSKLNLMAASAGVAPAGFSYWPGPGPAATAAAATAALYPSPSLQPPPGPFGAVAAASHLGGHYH
# Outline: as §1
# ELK4 = target: T5, ELK4 (Homo sapiens, UniProt P28324-2 1-405)
# T5 sequence: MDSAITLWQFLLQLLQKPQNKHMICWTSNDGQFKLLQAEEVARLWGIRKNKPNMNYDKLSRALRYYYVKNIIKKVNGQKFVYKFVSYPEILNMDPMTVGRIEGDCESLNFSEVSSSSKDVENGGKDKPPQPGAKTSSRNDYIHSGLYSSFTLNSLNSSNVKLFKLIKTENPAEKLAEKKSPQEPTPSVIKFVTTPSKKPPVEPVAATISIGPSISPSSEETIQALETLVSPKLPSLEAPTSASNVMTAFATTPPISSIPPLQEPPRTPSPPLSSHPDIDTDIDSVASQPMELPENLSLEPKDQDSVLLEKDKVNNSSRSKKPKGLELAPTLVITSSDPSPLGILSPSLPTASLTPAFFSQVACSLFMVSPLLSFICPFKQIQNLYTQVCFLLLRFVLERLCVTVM
# Outline: as §1
# ETV1 = ETV1 (Homo sapiens, UniProt P50549 1-477)
# Outline: as §1
# ETV3L = target: T6, ETV3L (Homo sapiens, UniProt Q6ZN32 1-361)
# T6 sequence: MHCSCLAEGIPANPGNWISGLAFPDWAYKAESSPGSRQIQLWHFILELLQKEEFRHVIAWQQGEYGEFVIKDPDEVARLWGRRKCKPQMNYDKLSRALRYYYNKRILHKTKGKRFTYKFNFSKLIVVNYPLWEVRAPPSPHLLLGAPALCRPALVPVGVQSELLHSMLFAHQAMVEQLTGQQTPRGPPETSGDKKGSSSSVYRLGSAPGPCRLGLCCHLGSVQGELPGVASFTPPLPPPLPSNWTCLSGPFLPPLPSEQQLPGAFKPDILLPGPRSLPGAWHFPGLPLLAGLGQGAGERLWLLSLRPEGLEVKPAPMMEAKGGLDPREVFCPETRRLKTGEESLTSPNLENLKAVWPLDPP
# Outline: as §1
# ETS2 = target: T7, ETS2 (Homo sapiens, UniProt P15036 1-469)
# T7 sequence: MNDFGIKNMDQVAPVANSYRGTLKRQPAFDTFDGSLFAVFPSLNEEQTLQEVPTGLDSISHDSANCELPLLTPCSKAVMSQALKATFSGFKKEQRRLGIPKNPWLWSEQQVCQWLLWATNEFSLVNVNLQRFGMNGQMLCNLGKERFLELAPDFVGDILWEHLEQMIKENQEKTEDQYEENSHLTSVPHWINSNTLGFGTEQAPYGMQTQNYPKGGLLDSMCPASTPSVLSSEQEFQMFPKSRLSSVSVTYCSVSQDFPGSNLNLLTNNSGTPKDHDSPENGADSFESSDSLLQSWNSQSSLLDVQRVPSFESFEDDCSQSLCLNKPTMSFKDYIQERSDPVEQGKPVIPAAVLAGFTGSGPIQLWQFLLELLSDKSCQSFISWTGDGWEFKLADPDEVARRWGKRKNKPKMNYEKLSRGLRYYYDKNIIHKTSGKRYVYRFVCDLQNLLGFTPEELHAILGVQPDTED
# Outline: as §1
# SPDEF = target: T8, SPDEF (Homo sapiens, UniProt O95238 1-335)
# T8 sequence: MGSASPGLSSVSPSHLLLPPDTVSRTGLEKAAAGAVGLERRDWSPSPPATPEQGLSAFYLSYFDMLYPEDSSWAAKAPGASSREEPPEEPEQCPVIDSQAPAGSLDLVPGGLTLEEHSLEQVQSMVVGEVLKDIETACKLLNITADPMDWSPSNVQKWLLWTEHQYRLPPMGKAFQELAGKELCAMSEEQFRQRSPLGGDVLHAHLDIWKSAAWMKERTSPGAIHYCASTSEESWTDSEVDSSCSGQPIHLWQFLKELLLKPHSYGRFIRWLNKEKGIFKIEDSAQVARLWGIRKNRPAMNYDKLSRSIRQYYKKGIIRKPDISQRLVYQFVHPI
# Outline: as §1
# Chain of ELF1 (P32519 whole entry): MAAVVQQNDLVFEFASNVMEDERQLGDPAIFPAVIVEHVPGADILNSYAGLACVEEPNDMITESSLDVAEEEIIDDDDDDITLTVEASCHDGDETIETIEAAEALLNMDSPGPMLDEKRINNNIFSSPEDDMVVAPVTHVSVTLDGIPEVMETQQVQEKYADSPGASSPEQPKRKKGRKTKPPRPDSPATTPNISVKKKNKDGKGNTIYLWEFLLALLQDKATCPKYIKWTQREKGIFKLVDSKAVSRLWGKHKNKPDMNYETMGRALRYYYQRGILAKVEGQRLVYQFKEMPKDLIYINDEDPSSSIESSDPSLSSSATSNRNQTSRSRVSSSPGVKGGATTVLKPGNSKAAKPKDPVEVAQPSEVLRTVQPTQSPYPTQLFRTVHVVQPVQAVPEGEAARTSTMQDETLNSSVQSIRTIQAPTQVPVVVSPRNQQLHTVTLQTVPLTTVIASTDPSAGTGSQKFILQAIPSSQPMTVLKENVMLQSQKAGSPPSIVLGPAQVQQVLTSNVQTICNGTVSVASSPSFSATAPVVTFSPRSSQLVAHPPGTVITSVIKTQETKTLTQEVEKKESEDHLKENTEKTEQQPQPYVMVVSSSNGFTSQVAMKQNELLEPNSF
# Chain of SPIB (Q01892 whole entry): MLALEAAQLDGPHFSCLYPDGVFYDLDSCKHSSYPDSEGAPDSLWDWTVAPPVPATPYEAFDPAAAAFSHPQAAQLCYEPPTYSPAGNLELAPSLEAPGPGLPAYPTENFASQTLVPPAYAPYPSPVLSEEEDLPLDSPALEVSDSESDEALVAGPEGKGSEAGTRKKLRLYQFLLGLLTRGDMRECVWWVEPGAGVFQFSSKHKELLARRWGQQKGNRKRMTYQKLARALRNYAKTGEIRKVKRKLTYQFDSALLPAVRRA
# Chain of ETV1 (P50549 whole entry): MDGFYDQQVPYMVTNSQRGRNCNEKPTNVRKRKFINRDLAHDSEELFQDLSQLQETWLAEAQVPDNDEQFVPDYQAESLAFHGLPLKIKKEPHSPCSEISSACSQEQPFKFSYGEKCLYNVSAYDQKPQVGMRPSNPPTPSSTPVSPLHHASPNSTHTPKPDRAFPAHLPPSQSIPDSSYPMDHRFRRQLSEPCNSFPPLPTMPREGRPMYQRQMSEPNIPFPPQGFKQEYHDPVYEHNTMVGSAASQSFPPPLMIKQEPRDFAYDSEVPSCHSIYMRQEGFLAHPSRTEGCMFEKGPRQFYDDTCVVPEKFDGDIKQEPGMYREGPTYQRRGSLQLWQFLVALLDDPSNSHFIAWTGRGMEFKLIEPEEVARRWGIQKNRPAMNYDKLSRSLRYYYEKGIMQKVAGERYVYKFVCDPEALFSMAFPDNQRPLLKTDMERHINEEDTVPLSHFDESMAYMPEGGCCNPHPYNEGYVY
sequence,measurement,setting,value
CCACCA,binding signal,ELK1,"1.04 fold enrichment (6-mer frequency, TF over GST control)"
same,binding signal,ELF1,"1.12 fold enrichment (6-mer frequency, TF over GST control)"
same,binding signal,EHF,"1.04 fold enrichment (6-mer frequency, TF over GST control)"
same,binding signal,SPIB,"1.08 fold enrichment (6-mer frequency, TF over GST control)"
same,binding signal,ELK3,"1.03 fold enrichment (6-mer frequency, TF over GST control)"
same,binding signal,FEV,"1.04 fold enrichment (6-mer frequency, TF over GST control)"
same,binding signal,ELK4,"1.14 fold enrichment (6-mer frequency, TF over GST control)"
same,binding signal,ETV1,"1.02 fold enrichment (6-mer frequency, TF over GST control)"
same,binding signal,ETV3L,"1.04 fold enrichment (6-mer frequency, TF over GST control)"
same,binding signal,ETS2,"1.05 fold enrichment (6-mer frequency, TF over GST control)"
same,binding signal,SPDEF,"1.01 fold enrichment (6-mer frequency, TF over GST control)"
